Screening results (PubChem)
The sample as a whole holds a higher share of hits than the screen did.
ERp5 block: inhibitors of ERp5-driven insulin aggregation, primary screen, biochemical, turbidity, absorbance 650 nm, single point; 90 min; inhibition, % at 9.99 µM; 350,000 compounds, 0.05% hits; AID 651711, 2012; Protein disulfide-isomerase A6 (Homo sapiens), Q15084;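 active = mean replicate inhibition above about 25%, with every replicate also reaching it, limit read from the data, passing the limit was not always enough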
ARNT TACC3 PPI: disruptors of ARNT/TACC3 protein interaction, primary screen, biochemical, AlphaScreen, single concentration. 390,000 compounds, 0.66% hits. AID 623870, 2012. AlphaScreen His-ARNT PAS-B/GST-TACC3 binding, luminescence; TACC3 fragment carries E629A point mutation. inhibition, % at 9.99 µM;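 active = mean inhibition of replicates at least 50% and at least half of replicates each reaching 50%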;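 also: 0% = complete ARNT plus TACC3 wells and 100% = ARNT alone without TACC3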
PDI turbidity: inhibitors of human PDI, primary screen, biochemical, turbidity, single point, plate reader; inhibition, % at 10 µM; 350,000 compounds, 0.052% hits; PDI insulin aggregation turbidity, A650, 90 min; Protein disulfide-isomerase (Homo sapiens), P07237;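 active = mean inhibition across replicates of 30% or more, whatever share of single replicates reach that level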
PglD inh: C. jejuni PglD acetyltransferase inhibitors, primary screen, biochemical, DTNB colorimetric, single point. 360,000 compounds, 0.098% hits. AID 602405, 2012. inhibition, % at 12.5 µM. purified PglD enzyme, DTNB colorimetric CoA detection; in the data active = inhibition above about 16%, passing the limit was not always enough
ALR H2O2 inh: inhibitors of human ALR sulfhydryl oxidase, primary screen, biochemical, H2O2 detection, HRP-luminol luminescence, single point; purified ALR, DTT oxidation; FAD-linked sulfhydryl oxidase ALR (Homo sapiens), P55789; 290,000 compounds, 3.8% hits; inhibition, % (concentration not given with the values);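 active = mean replicate inhibition above about 79%, with every replicate also reaching it, limit read from the data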
Target sequence (P55789 whole entry, looked up): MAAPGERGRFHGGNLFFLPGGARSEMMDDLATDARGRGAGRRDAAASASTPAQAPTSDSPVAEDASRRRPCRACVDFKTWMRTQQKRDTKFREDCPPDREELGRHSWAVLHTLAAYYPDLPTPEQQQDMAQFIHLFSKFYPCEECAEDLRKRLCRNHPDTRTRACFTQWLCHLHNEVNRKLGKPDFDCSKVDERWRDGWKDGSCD
CendR NRP1 mod: modulators of CendR peptide binding to NRP-1, primary screen, biochemical, fluorescence polarization, uHTS | inhibition, % at 25 µM | FAM-RPARPAR peptide binding to NRP-1 | 360,000 compounds, 0.85% hits | Neuropilin-1 (Homo sapiens), O14786 | AID 602438, 2012;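 active = inhibition or corrected inhibition above about 18%, plus a signal ratio from 0.5 to 1.5, limit read from the data, passing the limit was not always enough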
The depositor's hits bear a star; . = no result shown.

SMILES	ERp5 block	ARNT TACC3 PPI	PDI turbidity	PglD inh	ALR H2O2 inh	CendR NRP1 mod
CCCc1cc(C(N)=O)c(NC(=O)c2ccoc2C)s1	1	11	2	-4	98*	-16
CC(C)c1ccc(NC2CCCN(C(=O)CCc3cnn(C)c3)C2)cc1 (stereo unspecified)	7	1	19	1	98*	8
CCN(CCCNC(=O)c1ccc(N2CCCC2=O)cc1)c1cccc(C)c1	.	0	7	1	90*	-5
Cc1[nH]c2ccccc2c1/C=N\NC(=O)c1ccco1	6	-14	9	1	58	-7
NC(CO)C(=O)NNCc1ccc(O)c(O)c1O (stereo unspecified)	-3	57*	5	0	68	5
Cc1cc(NCCCN2CCOCC2)n2nc(C)c(-c3ccc(F)cc3)c2n1	.	9	-4	-1	98*	9
O=C(C[C@H]1C[C@@H]2c3cc(NC(=O)NC4CCCCC4)ccc3O[C@@H]2[C@H](CO)O1)NCc1ccccn1	7	6	.	-1	.	.
COCCn1c(SCC(=O)Nc2cccc(F)c2)nc2c([nH]c3ccccc32)c1=O	-7	-5	1	-7	-2	-1
CCOC(=O)c1cnc(-c2ccccc2)nc1Oc1ccc(OC)cc1	2	-7	-3	.	-11	26*
COCCNC(=O)c1cc2c3ccccc3n(C)c2s1	.	.	-3	-1	99*	-15
O=C(Nc1ccc(Nc2ccccc2)cc1)c1ccc(Br)o1	.	8	-4	-3	99*	0
CN1C(=O)c2cc(NC(=O)c3ccccc3F)ccc2OC[C@@H]2O[C@H](CC(=O)NCc3ccc4c(c3)OCO4)CC[C@H]21	-1	-12	.	5	.	.
Cc1ccc(NC(=S)N=Nc2c(O)[nH]c3ccccc23)cc1	2	-5	-2	.	-3	6
O=C(Cc1ccccc1)N1CC(=O)N2[C@H](CO)[C@H](c3ccc(C#CCc4ccccc4)cc3)[C@H]2C1	11	.	.	.	.	.
Cc1ccc(C)c(S(=O)(=O)NCc2ccc(C(=O)N3CCC(Cc4ccccc4)CC3)cc2)c1	.	20	-1	.	-21	45*
CCOc1cc(/C=N/NC(N)=O)cc(Br)c1OCc1ccccc1	4	-1	-7	-1	1	-2
Cc1noc(C)c1S(=O)(=O)N(C)C[C@H]1Oc2ccc(NC(=O)Nc3ccc4c(c3)OCO4)cc2CC(=O)N([C@H](C)CO)C[C@@H]1C	8	.	.	1	.	.
CCc1nc(NCc2ccco2)c2oc3ccccc3c2n1	.	-1	3	0	88*	-4
C[C@H](NC(=O)C[C@H]1C=C[C@H](NC(=O)Cc2ccccn2)[C@@H](CO)O1)c1ccccc1	0	6	.	1	.	.
CCOc1cc(/C=C2/SC(=S)NC2=O)ccc1OC(=O)c1ccco1	8	18	-6	.	98*	-198
Nc1nc(SCC(=O)Nc2ccc([N+](=O)[O-])cc2)n[nH]1	-2	-1	9	.	97*	8
Cc1ccc(S(=O)(=O)N(C)C[C@@H]2OCCCC[C@H](C)Oc3ccc(NC(=O)NC(C)C)cc3C(=O)N([C@@H](C)CO)C[C@H]2C)cc1	-2	-3	.	-1	.	.
Cc1cccc(Sc2c([N+](=O)[O-])ncn2C)c1	.	-3	4	-5	98*	-4
COc1ccc(Cc2nc3ccccc3n2CC(=O)N/N=C/c2ccc(O)cc2)cc1OC	4	-3	-29	.	100*	-7
CCOC(=O)c1ccoc1CSCc1ccc(C(=O)OC)o1	.	2	2	2	99*	-6
SMILES	ERp5 block	ARNT TACC3 PPI	PDI turbidity	PglD inh	ALR H2O2 inh	CendR NRP1 mod
O=C(O)c1cn(Cc2ccccc2)c2ccc(Cl)cc2c1=O	2	-7	4	2	11	23*
Cc1noc(C)c1S(=O)(=O)Nc1ccc2c(c1)CC(=O)N([C@H](C)CO)C[C@@H](C)[C@@H](CN(C)CC1CCCCC1)O2	3	-4	.	13	.	.
S=C(Nc1cccc2ccccc12)NN1CCCCCC1	3	-7	1	0	.	1
CC(=O)N(C)C[C@@H]1Oc2cc(C#CC(C)(C)O)ccc2S(=O)(=O)N([C@@H](C)CO)C[C@H]1C	-1	-7	.	1	.	.
CC(C)C(C(=O)O)N1C(=O)/C(=C/C=C/c2ccco2)SC1=S (stereo unspecified)	.	2	11	.	99*	-171
O=C1CCCC2=C1C(c1ccc(O)c(O)c1)Nc1ccc3ccccc3c12 (stereo unspecified)	0	6	12	1	98*	5
CC(C)OC(=O)C(=O)NNc1ccccc1	2	.	10	-5	100*	9
O=C(N[C@H]1C=C[C@@H](CC(=O)N2CCC(Cc3ccccc3)CC2)O[C@@H]1CO)c1cnccn1	-1	7	.	-1	.	.
CCc1ccc(-c2nc(CS(=O)CC(=O)NC3CC3)c(C)o2)cc1 (stereo unspecified)	-4	-5	-4	2	98*	8
CSCCC(NS(=O)(=O)c1ccccc1F)C(=O)N1CCCCCCC1 (stereo unspecified)	-3	3	2	7	0	27*
O=C(Nc1cc(F)ccc1F)N1CCCCN2[C@H](C1)[C@@H](c1ccc(-c3ccccc3)cc1)[C@@H]2CO	0	9	.	7	.	.
C[C@H]1CN([C@@H](C)CO)C(=O)c2cc(-c3ccccc3)cnc2O[C@H]1CN(C)C(=O)c1ccccc1F	-6	0	.	3	.	.
CCOC(=O)c1ccc(NC(=S)N2CCCC(C)C2)cc1 (stereo unspecified)	-6	.	1	0	-8	-12
Cc1ccccc1NC(=O)C[C@H]1CC[C@H]2[C@@H](COc3ccc(NC(=O)NC(C)C)cc3C(=O)N2C)O1	-7	.	.	.	.	.
COc1ccnc(N2CCN(c3ccccc3)CC2)c1C#N	4	-3	-8	.	99*	11
c1ccc(CNc2c3ccccc3nc3ccccc23)cc1	-1	1	-12	0	-9	4
COc1ccc(C2=Nn3c(nnc3-c3ccccc3C(F)(F)F)SC2)cc1OC1CCOC1 (stereo unspecified)	5	.	13	2	1	1
CSc1ccc(NC(=O)Nc2ccc(C(=O)NCC(=O)O)cc2)cc1	0	-13	11	.	98*	-5
Cc1ccc[n+](-c2nc([O-])sc2/C=N/Nc2ccc([N+](=O)[O-])cc2)c1	3	2	17	-2	92*	20
O=C1C=C(c2ccc(F)c(Cl)c2)C[C@@H](c2ccc(F)cc2)C1	1	0	3	4	-3	24*
Cc1ccc(S(=O)(=O)Nc2ccc3c(c2)C(=O)N([C@@H](C)CO)C[C@H](C)[C@H](CN(C)Cc2ccc(C(=O)O)cc2)OCCCC[C@H](C)O3)cc1	-1	2	.	-1	.	.
